This test concerns Perkinsus marinus PRA240. Description: ATP content (proliferation) relative to DMSO control; higher = more parasite growth (less inhibition). Conditions: 20 µM; 4 days. On the procedure:
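Perkinsus marinus PRA240 trophozoites (2-5x10^6 cells/ml, 100 µl, 96-well) were exposed once to MMV Malaria Box compounds at 20 µM (0.1% DMSO) in triplicate. ATP content (ATPlite bioluminescence) was read at day 4 post-exposure and normalised to DMSO + cells control wells (100% activity). Compounds were identified by joining plate and well to the Malaria Box list.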
In turn, `Cc1sc2ncnc(Sc3nc4ccccc4[nH]3)c2c1C` had an ATP content of 131%.

`FC(F)(F)c1cccc(Nc2nc3ccccc3nc2Nc2cccc(C(F)(F)F)c2)c1`: the ATP content amounted to 155%.

In the case of `CCOc1ccc(N2C(N)=NC(N)=NC2(C)C)cc1`, the ATP content came out at 114%.

With `COc1ccccc1C(=O)ON=C(N)Cc1cccc2ccccc12`, the ATP content was 148%.

The molecule `CCCCOC(=O)c1ccc(Nc2cc(C)nc3ccc(OC)cc23)cc1` returned an ATP content of 93.9%.

With `COc1ccc(-c2nonc2NC(=O)c2cccc(Cl)c2)cc1OC`, the ATP content was found to be 135%.

Take `CC1CCCCN1CCCNC(=O)c1ccc2c(c1)sc1nc(-c3ccc(F)cc3)cn12` (stereo not drawn): the ATP content turned out to be 133%.

In turn, `CCOc1ccc(CCNC(=O)c2cccs2)cc1OCC` came in with an ATP content of 67.6%.

`Oc1ccccc1CN1CCN(C(c2ccccc2)c2ccccc2)CC1`: the ATP content amounted to 128%.

`O=C(NNc1cc(N2CCCC2)nc(N2CCCC2)n1)c1ccccc1`: the ATP content came out at 101%.

On to `COCCNCC(O)Cn1c2ccc(Cl)cc2c2cc(Cl)ccc21` (stereo not drawn), for which the ATP content stood at 143%.

The molecule `Cc1c(C)n(CC(O)CNC2CCCCC2C)c2ccccc12` (stereo not drawn) showed an ATP content of 106%.

The molecule `COc1ccc(C2NCCc3c2[nH]c2ccccc32)cc1CN1CCN(c2ccc(F)cc2)CC1` (stereo not drawn) yielded an ATP content of 171%.

Regarding `N=c1n(CCN2CCCCC2)c2ccccc2n1CC(O)c1cccc(Br)c1` (stereo not drawn), the ATP content is 116%.

The molecule `O=C(Nc1ccc(CN2CCOCC2)cc1)c1ccc(-c2cc(Cl)ccc2Cl)o1` registered an ATP content of 122%.

On to `CCc1ccc(Nc2cc(C)nc3nc(C)nn23)cc1`, for which the ATP content was determined as 139%.

The molecule `CCN(CC)CCn1c(=N)n(CC(O)c2ccc(Cl)c(Cl)c2)c2ccccc21` (stereo not drawn) showed an ATP content of 110%.

The molecule `OC(Cn1nnc2ccccc21)Cn1c2ccc(Br)cc2c2cc(Br)ccc21` (stereo not drawn) came in with an ATP content of 135%.

The molecule `Cc1ccc(C2CC(C(F)(F)F)n3nc(C(=O)N4CCN(C(c5ccccc5)c5ccccc5)CC4)cc3N2)cc1` (stereo not drawn) yielded an ATP content of 144%.

The molecule `O=C(c1ccccc1F)N(Cc1ccc(Cl)cc1)c1ccccn1` had an ATP content of 59%.

`CCCCC(O)(c1ccc(Cl)cc1)C(CN1CCOCC1)c1ccc(Cl)cc1` (stereo not drawn) came in with an ATP content of 131%.

The molecule `CCOc1ccc2c(c1)CN(Cc1ccc(Cl)cc1)CO2` displayed an ATP content of 155%.

With `CCC(=O)Nc1nnc(Cc2ccc(OC)c(OC)c2)s1`, the ATP content was 103%.

In the case of `CN1C=C(c2ccc3ccccc3n2)C(c2c[nH]c3ccccc23)c2ccccc21` (stereo not drawn), the ATP content stood at 108%.

In turn, `CCOc1cc(Br)c(C(C)NC(=O)c2cccc(OC)c2)cc1OCC` (stereo not drawn) gave an ATP content of 115%.

`O=C(CSc1ccc2nnc(-c3cccc(F)c3)n2n1)Nc1ccc2c(c1)OCO2` registered an ATP content of 102%.

Molecule `CC1CCN(Cc2c(O)ccc3cc(-c4nc5ccccc5s4)c(=O)oc23)CC1` came in with an ATP content of 124%.

Take `COc1cccc(Nc2nc(N)c3ccccc3n2)c1`: the ATP content was 9.11%.

As to `Cc1sc(NC(=O)c2ccccc2)c(C(c2cccs2)N2CCN(c3ccccc3)CC2)c1C` (stereo not drawn), the ATP content was 97.8%.

`Cc1ccc(C)c(Cn2c(N3CCC(C(=O)NCc4cccs4)CC3)nc3ccccc32)c1` returned an ATP content of 154%.

With `CC1CC2=C(CC1CNCCCN(C)C)C(C)(C)CCC2` (stereo not drawn), the ATP content was 119%.

`CC1(c2ccccc2)Nc2ccccc2-c2nc3ccccc3n21` (stereo not drawn) registered an ATP content of 109%.

Molecule `N=c1c2ccccc2nnn1-c1cccc(C(F)(F)F)c1` registered an ATP content of 67.7%.

`COc1ccc(-c2cn3c(C(=O)Nc4ccccc4Cl)c(-c4ccccc4)c4c3n2CCCC4)cc1` returned an ATP content of 99.7%.

As to `COc1ccc(-c2nc(N3CCN(C(=O)C4CCCCC4)CC3)c3c4c(sc3n2)CCCC4)cc1`, the ATP content turned out to be 69.7%.

`COc1ccc(C(=O)C(CCC(CNC(C)(C)C)C(=O)c2ccc(OC)cc2)CNC(C)(C)C)cc1` (stereo not drawn) registered an ATP content of 120%.

As for `CC(C)(C)c1ccc(C(=O)Nc2c3c(nn2-c2cccc(Cl)c2)CSC3)cc1`, the ATP content was found to be 147%.

For the molecule `CCn1c(SCC(=O)Nc2cc(C(F)(F)F)ccc2Cl)nc2ccccc2c1=O`, the ATP content came to 102%.

Source of the values: the supplement of paper PMC4206467.
